According to PubChem BioAssay AID651919 (Sanford-Burnham Center for Chemical Genomics, 2012):
Values joined by “and” are separate entries in the source; they are usually repeats but may differ in a detail not shown here. Identical values can stand only once.

biological target: C-X-C chemokine receptor type 5 (Homo sapiens) (UniProt P32302); assay: antagonism of CXCR6 versus CXCR5 signaling – cell-based, CHO-K1 PathHunter beta-arrestin, luminescence, set 4, selectivity assay for CXCR6 antagonist project, profiling panel (AID 651919); details: run 1, at 79 µM (top of the series)

Row | Structure (SMILES) | inhibition
1 | COc1ccc(C(=O)NC2CC3CCCC(C2)N3CC(=O)Nc2ccccc2)cc1OC (centres undefined) | 16.5%
2 | COc1ccc(C(=O)NC2CC3CCCC(C2)N3CC(=O)Nc2ccc(C)cc2)cc1OC (centres undefined) | 22.7%
3 | COc1ccc(C(=O)NC2CC3CCCC(C2)N3CC(=O)Nc2ccc(Cl)cc2)cc1 (centres undefined) | 34.5%
4 | COc1ccc(CN2C3CCCC2CC(NC(=O)c2cc(OC)c(OC)c(OC)c2)C3)cc1 (centres undefined) | 37%
5 | COc1cc(OC)cc(C(=O)NC2CC3CCCC(C2)N3CC(=O)Nc2ccc(Cl)cc2)c1 (centres undefined) | 22.6%
6 | COc1cc(OC)cc(C(=O)NC2CC3CCCC(C2)N3CC(=O)Nc2ccccc2)c1 (centres undefined) | 37.4%
7 | COc1ccc(NC(=O)CN2C3CCCC2CC(NC(=O)c2cc(OC)c(OC)c(OC)c2)C3)cc1 (centres undefined) | -6.42%
8 | O=C(CN1C2CCCC1CC(NC(=O)c1ccc3c(c1)OCO3)C2)Nc1ccc(F)cc1 (centres undefined) | 6.87%
9 | Cc1ccc(NC(=O)CN2C3CCCC2CC(NC(=O)c2ccc4c(c2)OCO4)C3)cc1 (centres undefined) | 42%
10 | COc1ccc(NC(=O)CN2C3CCCC2CC(NC(=O)c2ccc(OC)c(OC)c2)C3)cc1 (centres undefined) | -3.99%
11 | COc1cc(C(=O)NC2CC3CCCC(C2)N3CC(=O)Nc2ccc(F)cc2)cc(OC)c1OC (centres undefined) | 1.06%
12 | COc1cc(C(=O)NC2CC3CCCC(C2)N3CC(=O)Nc2ccccc2)cc(OC)c1OC (centres undefined) | 8.6% and 15.6%
13 | COc1cc(OC)cc(C(=O)NC2CC3CCCC(C2)N3CC(=O)Nc2ccc(F)cc2)c1 (centres undefined) | 32.4%
14 | COc1cc(OC)cc(C(=O)NC2CC3CCCC(C2)N3CC(=O)Nc2ccc(C)cc2)c1 (centres undefined) | 8.41%
15 | COc1ccc(C(=O)NC2CC3CCCC(C2)N3CC(=O)Nc2ccc(Cl)cc2)cc1OC (centres undefined) | 0.551%
16 | COc1ccc(NC(=O)CN2C3CCCC2CC(NC(=O)c2cc(OC)cc(OC)c2)C3)cc1 (centres undefined) | 22.9%
17 | COc1cc(C(=O)NC2CC3CCCC(C2)N3CC(=O)Nc2ccccc2Cl)cc(OC)c1OC (centres undefined) | 29.2% and 16%

Row | Structure (SMILES) | inhibition
18 | O=C(CN1C2CCCC1CC(NC(=O)c1ccc3c(c1)OCO3)C2)Nc1ccccc1 (centres undefined) | 27.8%
19 | COc1ccc(NC(=O)CN2C3CCCC2CC(NC(=O)c2ccc4c(c2)OCO4)C3)cc1 (centres undefined) | 21%
20 | COc1cccc(C(=O)NC2CC3CCCC(C2)N3CC(=O)Nc2ccc(Cl)cc2)c1 (centres undefined) | -2.39%
21 | COc1ccccc1NC(=O)CN1C2CCCC1CC(NC(=O)c1cc(OC)c(OC)c(OC)c1)C2 (centres undefined) | 10.1%
22 | COc1ccc(C(=O)NC2CC3CCCC(C2)N3CC(=O)Nc2ccc(F)cc2)cc1OC (centres undefined) | 1.06%
23 | COc1ccc(NC(=O)CN2C3CCCC2CC(NC(=O)c2cccc(OC)c2)C3)cc1 (centres undefined) | 8.8%
24 | COc1ccc(C(=O)NC2CC3CCCC(C2)N3CC(=O)Nc2ccccc2)cc1 (centres undefined) | 3.68%
25 | COc1ccc(C(=O)NC2CC3CCCC(C2)N3CC(=O)Nc2ccc(F)cc2)cc1 (centres undefined) | -9.29%
26 | COc1cccc(C(=O)NC2CC3CCCC(C2)N3CC(=O)Nc2ccc(F)cc2)c1 (centres undefined) | -4.11%
27 | COc1ccc(NC(=O)CN2C3CCCC2CC(NC(=O)c2ccc(OC)cc2)C3)cc1 (centres undefined) | -6.48%
28 | COc1ccc(C(=O)NC2CC3CCCC(C2)N3CC(=O)Nc2ccc(C)cc2)cc1 (centres undefined) | 22.2%
29 | O=C(CN1C2CCCC1CC(NC(=O)c1ccc3c(c1)OCO3)C2)Nc1ccc(Cl)cc1 (centres undefined) | 44.8%
30 | COc1cccc(C(=O)NC2CC3CCCC(C2)N3CC(=O)Nc2ccc(C)cc2)c1 (centres undefined) | 44.1%
31 | COc1cccc(C(=O)NC2CC3CCCC(C2)N3CC(=O)Nc2ccccc2)c1 (centres undefined) | 10.5%
32 | COc1cc(C(=O)NC2CC3CCCC(C2)N3CC(=O)Nc2ccc(C)cc2)cc(OC)c1OC (centres undefined) | 2.28%
33 | COc1cc(C(=O)NC2CC3CCCC(C2)N3CC(=O)Nc2ccc(Cl)cc2)cc(OC)c1OC (centres undefined) | -11.9%
34 | O=C(CN1C2CCCC1CC(NC(=O)c1ccccc1)C2)Nc1ccccc1 (centres undefined) | 8.48%
